The supplement of paper PMC6555819

Tests used:
Test in all cases: PBM binding z-score (relative to random genomic background probes); higher = stronger binding; sequences stand for … in GC…GCGATTGACAGCGTAGAATGAAGG
[1] = tested on: RARb homodimer (NR concentration 270 nM)
Summary of the method: (§1)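 Ligand-free nuclear receptor dimers were applied to custom Agilent 4×180K protein-binding microarrays whose double-stranded probes carried direct-repeat seeds, single-nucleotide variants, half-site ablations and random human genomic background sequences in 34-nt variable regions. Incubation lasted 1 h. Binding z-scores were computed against the random background probes from regression-normalized fluorescence.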

[2] = tested on: RARg:RXRa (NR concentration 270 nM, RXRa partner concentration 90 nM)
Summary of the method: as §1

[3] = tested on: RARg homodimer (NR concentration 270 nM)
Summary of the method: as §1

[4] = tested on: RXRa DBDmut IVT, anti-RXR (DBD mutation: RXRa K156A/R161A, NR concentration 90 nM)
Summary of the method: as §1

[5] = tested on: RXRa homodimer (NR concentration 180 nM)
Summary of the method: as §1

[6] = tested on: THRa:RXRa (NR concentration 90 nM, RXRa partner concentration 90 nM)
Summary of the method: as §1

[7] = tested on: THRa homodimer (NR concentration 90 nM)
Summary of the method: as §1

[8] = tested on: VDR homodimer (NR concentration 270 nM)
Summary of the method: as §1

Row | Sequence | PBM binding z-score [1] | PBM binding z-score [2] | PBM binding z-score [3] | PBM binding z-score [4] | PBM binding z-score [5] | PBM binding z-score [6] | PBM binding z-score [7] | PBM binding z-score [8]
1 | CCTACTGGGCCTCGAAAGGTCATTGATTCAGTGA | 4.35 | 4.09 | 3.27 | 0.125 | 4.83 | 3.14 | 0.721 | 1.43
2 | CCTACTGGGCAAAAGGTCATTGATTCCAATGCTC | 4.53 | 5.81 | 5.23 | 0.966 | 6.04 | 3.09 | 0.51 | 1.72
3 | CTCGAAAGGTCGTGCTCAGGTGAGTATTCCAAAC | 3.11 | 5.04 | 3.61 | 2.25 | 4.55 | 4.04 | 1.31 | 0.806
4 | GGAACGAGGGCCTTCGAGTTGATAGCATGGCGAT | -1.03 | -0.45 | -0.368 | 0.207 | -0.125 | 0.262 | -1.24 | -0.335
5 | TTACCAAGGTGAGCTGAGGTCGTTGAACCAACTC | 1.77 | 1.21 | 0.931 | -0.0646 | 1.57 | 4.77 | 2.02 | 2.01
6 | CAAACTAGGTCACGAAAGGTCAAGGTCGAATGAC | 6.07 | 7.93 | 8.86 | 2.21 | 8 | 5.14 | 3.71 | 4.2
7 | CAAACTAGGTCACCTGAAGGTCAAAGTCCGCATG | 5.57 | 8.05 | 7.61 | 2.29 | 6.63 | 4.16 | 2.96 | 3.86
8 | AGAATGATGTTAAGATCAGGGAAACAGAATACAT | -0.787 | 0.187 | 0.295 | -0.58 | 0.00873 | -0.153 | -0.703 | -0.555
9 | CGTCCAAGGTCAAAGGTCGGTGAAGAGATGACGG | 4.52 | 7.18 | 6.2 | 3.85 | 8.84 | 4.24 | 2.17 | 2.78
10 | CCTAGCGGGCCAATCTGGGTCACTCAAGGCTTGA | 2.14 | 0.91 | 0.984 | -0.4 | 0.724 | 3.59 | 0.327 | -0.159
11 | CCAGACAGGTGAGAAGGTAACTCACCCTCGATTA | 0.972 | 0.89 | 0.67 | 0.134 | 0.806 | 0.55 | 0.193 | -0.0144
12 | ATCTCTAGGTAAAAATTCAGTGAATCCCGAGGAT | -0.367 | 0.604 | 0.58 | -0.329 | 0.184 | 0.19 | -0.0698 | -0.0746
13 | TCTCGGAGGACACGAAGGGCAGAGCTTTCCAGAG | 1.42 | 0.796 | 1.71 | 0.216 | -0.0528 | 1.33 | 0.123 | -0.0061
14 | TCTTCTAGGTCAGTTGGTCAGCTAACGAGCTGCC | 3.05 | 3.26 | 4.08 | 1.65 | 1.62 | 2.19 | 1.58 | 0.514
15 | CGTCCAAGGTCATAGGAGGTCAGTGAGGACAGAT | 5.13 | 6.73 | 7.15 | 4.28 | 6.16 | 5.22 | 4.53 | 5.81
16 | TCAGACAGGTGAAGGTAACGCAGGTACGCAGTCG | 0.708 | 0.407 | 0.419 | 0.772 | 1.05 | 1.01 | 0.208 | -0.187
17 | GGAACGAGGGCATTCTAGTTGATAGCATGGCGAT | 0.668 | 0.971 | 1.39 | 3.36 | 0.575 | 2.54 | -0.282 | 2.43
18 | CCGACTGGGTCATAAGGTTACCATAAGCCAGCCC | 3.46 | 4.62 | 3.25 | 0.935 | 3.8 | 3.13 | 1.94 | 0.993
19 | AGTCAAAGTTCACTAGGTAACCTAAGATTCAGCT | 3.75 | 5.2 | 5.66 | 4.32 | 4.04 | 2.46 | 0.759 | 4.29
20 | ATATCTAGGTAACAAGTTCAGTGAAAGAGAGGAC | 1.93 | 1.25 | 1.51 | 1.36 | 1.03 | 1.49 | 0.951 | 2.85
21 | CGAACGAGGGCATTAGTTGATAGCAAATGCCGAT | 0.501 | 0.774 | 1.37 | 2.96 | 0.438 | 0.5 | -0.321 | 1.64
22 | CCGAGGAGGTTATGGGGCATTCAGGCAACGGTGA | 1.31 | 1.42 | 0.885 | 0.0755 | 1.95 | 1.25 | 0.438 | 0.25
23 | AGAATGAGGTTACCAAAGATCAGAGAAACGCTTG | 0.638 | 2.17 | 1.6 | 1.04 | 2.47 | 2.64 | 0.519 | 0.185
24 | ATCTCTAGGTAAAGTTCAGAGAAAGATCGATAGA | 2.23 | 2.13 | 2.6 | 1.45 | 1.42 | 1.13 | -0.103 | 2.03
25 | CCGAGTAGATTATGGGGCATTCAGGCAACGGTGA | 0.0129 | -0.113 | 0.0692 | 0.349 | -0.0432 | 0.271 | -0.141 | -0.481
26 | ACTCAAAGTTCAGGACGAGGTAACGTAAAGCACG | 3.56 | 4.83 | 5.29 | 3.38 | 3.39 | 4.03 | 1.98 | 2.46
27 | TTACCAAGGTGAGCTCAGGTCGTTGATCCAACTC | 1.03 | 0.577 | 0.405 | -0.211 | 0.652 | 4.12 | 1.43 | 0.416
28 | CCTTACGGGGCACTCCAGGTTATAGCATCGGAGT | 0.528 | 0.714 | 0.823 | -0.513 | 0.523 | 3.58 | -0.229 | 0.0884
